# Assay outcomes: PubChem, Broad Institute
# Shown are actives, neighbours in structure and some others; about 2.8% of the full set was active somewhere.
# PvdQ acylase – blocks Pseudomonas aeruginosa PvdQ acylase activity. purified PvdQ acylase, fluorescence plate reader. inhibition, % at 10 µM. actives 0.063% (n = 340,000); in the data active means inhibition above about 30%, passing the limit was not always enough;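 further: 0% = vehicle neutral wells and 100% = reference inhibitor wells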
# SIRT5 block – sirtuin-5 (human) deacylase inhibition; inhibition, % at 15 µM; AID 652115; actives 1.1% (n = 330,000); Purified SirT5, succinyl-peptide AMC, trypsin-coupled fluorescence; Q9NXA8; in the data active means inhibition above about 15%
# Target sequence (Q9NXA8 whole entry, looked up): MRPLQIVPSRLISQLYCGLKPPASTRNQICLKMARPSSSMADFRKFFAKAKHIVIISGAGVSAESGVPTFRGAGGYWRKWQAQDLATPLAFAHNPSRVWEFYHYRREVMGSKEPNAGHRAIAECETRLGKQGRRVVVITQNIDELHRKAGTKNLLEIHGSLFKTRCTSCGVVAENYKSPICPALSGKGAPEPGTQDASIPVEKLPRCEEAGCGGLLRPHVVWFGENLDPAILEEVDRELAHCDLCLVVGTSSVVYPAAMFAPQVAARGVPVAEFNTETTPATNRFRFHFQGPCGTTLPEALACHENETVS
# CDK5 inh – blocks human CDK5/p35 kinase activity | Q00535+Q15078 | Recombinant CDK5/p35, ADP-Glo luminescence, 60 min | inhibition, % at 10 µM | actives 0.01% (n = 330,000) | AID 488839;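 active means highest replicate inhibition of at least 50% and at least 75% of replicates reaching 50%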;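 further: plate controls were DMSO neutral control for no effect and GW8510 at 10 µM for full effect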
# dFosB act-1 – mouse delta FosB homodimer activation | purified delta FosB, TAMRA-CDK5 oligo fluorescence polarization; percent of positive-control signal above neutral wells | activation, % at 25 µM | actives 0.99% (n = 340,000);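 active means mean activation above about 17%, with every replicate also reaching it, limit read from the data, passing the limit was not always enough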
# Target sequence (P13346 whole entry, looked up): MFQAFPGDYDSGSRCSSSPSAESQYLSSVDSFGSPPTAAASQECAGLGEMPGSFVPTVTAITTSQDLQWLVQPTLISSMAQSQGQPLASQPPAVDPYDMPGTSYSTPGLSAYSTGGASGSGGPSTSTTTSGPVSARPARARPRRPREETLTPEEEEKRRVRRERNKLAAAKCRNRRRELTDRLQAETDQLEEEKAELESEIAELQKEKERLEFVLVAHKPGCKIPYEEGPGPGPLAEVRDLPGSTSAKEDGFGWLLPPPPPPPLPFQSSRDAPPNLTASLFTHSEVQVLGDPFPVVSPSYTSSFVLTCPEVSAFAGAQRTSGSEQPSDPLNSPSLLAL
# PglD DTNB – blocks C. jejuni PglD acetyltransferase activity; inhibition, % at 12.5 µM; actives 0.098% (n = 360,000); purified PglD enzyme, DTNB colorimetric CoA detection; in the data active means inhibition above about 16%, passing the limit was not always enough
# FGF22 binding – FGF22 (human) thermal shift binding. Q9HCT0. recombinant FGF22 thermal shift, SYPRO orange fluorescence; percent of sucrose octasulfate shift, DMSO zero. activity (Tm shift, normalised), % at 9.99 µM. actives 1.5% (n = 340,000). AID 651658;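 active means mean Tm shift, scaled 0 neutral to 100 positive control, at about 1.3% or above, every replicate too, limit read from the data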
# dFosB act-2 – activators of mouse delta FosB homodimer DNA binding; shares compounds with dFosB act-1; purified delta FosB, TAMRA-CDK5 oligo fluorescence polarization; normalised: neutral wells 0, positive control 100; activation, % at 24.9 µM; 2,400 tested, under 10 active; AID 588690;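 active means highest replicate activation at or above 34% and every replicate reaching that threshold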;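 further: higher polarization means more probe DNA bound by delta FosB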
# Active calls of the source: *; . = no result given.
SMILES,PvdQ acylase,SIRT5 block,CDK5 inh,dFosB act-1,PglD DTNB,FGF22 binding,dFosB act-2
Cc1ccc(S(=O)(=O)NCC[C@H]2CC[C@@H](NC(=O)CCN3CCCCC3)[C@@H](CO)O2)cc1,.,14.5,.,.,2.5,-0.8,.
COc1ccc2c3c([nH]c2c1)[C@@H](CO)N(C(=O)c1cnccn1)CC31CN(S(C)(=O)=O)C1,.,-2.5,.,.,.,-0.3,.
O=C(NC(NC(=O)c1c(F)cccc1F)c1ccc([N+](=O)[O-])cc1)c1c(F)cccc1F,-13.6,-1.9,1.7,23.9*,-6.2,0.0,5.2
O=C(COC(=O)c1ccccc1NC(=O)c1ccco1)NCc1ccc2c(c1)OCO2,-1.8,.,-0.4,30.4*,1.1,.,2.3
CO[C@@H]1CN(C)C(=O)c2cc(NC(=O)c3cnccn3)ccc2OC[C@H](C)N(C(=O)C2CC2)C[C@H]1C,.,-1.9,.,.,0.3,.,.
C[C@@H]1CN([C@@H](C)CO)C(=O)Cc2cc(NC(=O)CCN3CCOCC3)ccc2O[C@H]1CN(C)S(=O)(=O)c1cccs1,.,-1.1,.,.,2.2,0.4,.
CCCn1c(=O)[nH]c(=O)c2c1nc(-c1ccc(C#N)cc1)n2CCOC,-7.6,-48.0,0.0,-2.8,-1.8,-0.1,.
COc1cc2c(=O)n(Cc3ccccc3)c(=O)n(CC(=O)NCc3ccco3)c2cc1OC,0.6,.,-0.7,31.2*,2.6,.,5.0
CN1[C@@H]2c3ccc(-c4cccc(F)c4)c(=O)n3C[C@@H]2[C@@H](CO)[C@@H]1C(=O)NC1CCCC1,.,-2.2,.,.,.,.,.
CO[C@H]1CN(C)C(=O)c2cc(NC(=O)c3ccccc3F)ccc2OC[C@@H](C)N(C(=O)c2ccccc2F)C[C@H]1C,.,-1.5,.,.,-0.5,-0.1,.
NS(=O)(=O)c1ccc(CCNC(=O)C2CCC(Cn3c(=S)[nH]c4ccccc4c3=O)CC2)cc1 (configuration not stated),-13.4,-1.2,0.0,17.9*,.,0.2,3.3
O=C(COC(=O)c1n[nH]c(=O)c2ccccc12)NC1CCCCC1,-11.8,-0.2,-0.9,50.4*,5.2,0.1,1.0
Cc1c(NC(=O)c2cc(-n3cnnc3)ccc2Cl)cccc1-c1nc2ccccc2s1,-14.0,.,-3.1,31.5*,8.2,.,-0.5
CC(=O)Nc1ccc(NC(=O)C(=O)NCC(c2ccco2)N2CCc3ccccc3C2)cc1 (configuration not stated),-7.4,1.0,-1.1,22.3*,0.7,-0.1,2.8
COc1ccccc1C(=O)COC(=O)CCCN=C1NS(=O)(=O)c2ccccc21,10.3,-1.3,-0.4,7.4,.,-0.4,.
Cc1ccc(C(=O)Nc2ccc3c(c2)C(=O)NC3=O)cc1,-6.7,10.5,-1.0,35.4*,.,-0.2,5.1
COc1ccc(N2CCc3c(C)nc4c(OC)cc(OC)cc4c32)cc1,-7.3,1.7,1.1,38.3*,.,0.4,1.0
CO[C@@H]1CN(C)C(=O)c2cc(NC(C)=O)ccc2OC[C@H](C)N(C(=O)C2CCCCC2)C[C@@H]1C,.,1.4,.,.,3.9,-0.1,.
COc1ccc(Nc2nc(NN)nc(Nc3ccc(OC)cc3)n2)cc1,-13.2,-0.7,1.1,24.9*,0.1,0.0,1.5
COc1cc(OC)cc(-n2nnnc2SCC(=O)Nc2ccc(C(C)=O)cc2)c1,9.5,.,-1.3,37.4*,0.9,.,-7.1
O=C(NC(C(=O)N/N=C/c1ccncc1)c1n[nH]c(=O)c2ccccc12)c1ccccc1 (configuration not stated),5.6,-5.6,4.6,-12.3,.,0.1,.
Cc1cc2nc(C)n(CCCNC(=O)Nc3cccc4ccccc34)c2cc1C,-6.2,.,1.6,53.2*,.,.,2.4
COc1ccc2c(Cl)c(C(=O)N/N=C/c3ccncc3)sc2c1,-5.9,5.7,-1.5,52.1*,0.4,0.5,4.5
Nc1nc(SCC(=O)Nc2cccc([N+](=O)[O-])c2)n[nH]1,-11.3,0.9,-0.6,5.7,-9.2,-0.2,.
Cc1cc(C)c(/C=N/NC(=O)c2nnn(-c3nonc3N)c2CN2CCC(C)CC2)c(C)c1,-17.6,-0.6,0.6,-24.4,-2.2,0.3,.
SMILES,PvdQ acylase,SIRT5 block,CDK5 inh,dFosB act-1,PglD DTNB,FGF22 binding,dFosB act-2
C[C@@H]1CN([C@H](C)CO)C(=O)c2cc(NC(=O)Cc3cn(C)c4ccccc34)ccc2O[C@@H]1CN(C)C(=O)Nc1ccc(F)cc1,.,3.2,.,.,-1.3,-0.4,.
COc1ccc2c3c(n(C)c2c1)[C@@H](CO)N(C(=O)c1cnccn1)CC31CN(C)C1,.,-4.1,.,.,.,-0.1,.
CC(=O)N1SC(N)=NC1c1ccccc1 (configuration not stated),-18.6,.,-0.2,-0.3,4.5,.,.
O=C(NC1CCCC1)C1c2ccccc2OCC(=O)N1Cc1ccccn1 (configuration not stated),.,-3.9,.,.,.,-0.2,.
O=C(NC(=S)Nc1cccc(NC(=O)c2ccc(Cl)cc2Cl)c1)c1cccs1,-3.3,.,1.6,43.9*,4.2,.,-0.7
CC(CCc1ccco1)NC(=O)CCc1nnc2ccc(NCc3ccccc3Cl)nn12 (configuration not stated),-4.7,-2.2,.,22.5*,-0.3,0.0,0.5
COc1ccc(C(=O)NCC(=O)NCC(=O)OCC(=O)c2ccc(C)cc2)cc1,-4.6,-2.5,0.8,-7.2,-4.4,-0.1,.
COC(=O)C[C@H]1CC[C@@H]2[C@H](COc3ccc(NS(=O)(=O)c4ccc(F)cc4)cc3C(=O)N2C)O1,.,-4.1,.,.,0.5,0.3,.
COc1ccc(S(=O)(=O)Nc2ccc3c(c2)C(=O)N([C@H](C)CO)C[C@@H](C)[C@H](CN(C)Cc2ccncc2)OCCCC[C@@H](C)O3)cc1,.,-2.0,.,.,-1.1,-0.3,.
Nc1nc(CSc2ccccc2)nc(N2CCCCC2)n1,16.1,1.8,0.3,-5.9,.,0.3,.
Cc1cc(NC(=O)CSc2nc(CCC3CCCC3)nc3ccccc23)no1,-10.5,.,0.7,47.4*,-4.2,.,-4.5
O=C(C[C@@H]1CC[C@@H](NC(=O)Nc2ccccc2)[C@H](CO)O1)NCc1ccccn1,.,1.9,.,.,-2.2,0.1,.
O=C(CSc1nc2c([nH]c3ccccc32)c(=O)n1-c1cccc(Cl)c1)N1CCOCC1,-0.5,0.8,-0.3,54.8*,-0.1,-0.1,3.9
Cn1c(=O)c2ncn(CC(=O)Nc3nc(-c4ccc(Cl)cc4)cs3)c2n(C)c1=O,-2.0,-3.7,-2.9,24.4*,.,0.2,0.6
COc1cccc(OCC(O)CN2CCC(CN3C(=O)c4cccc5cccc(c45)C3=O)CC2)c1 (configuration not stated),-4.5,-8.6,1.5,45.5*,.,0.2,3.5
O=C(Nc1ccccc1)c1cnc(-c2ccccc2)nc1-c1ccccc1,-12.9,.,-0.4,47.9*,-8.9,.,3.1
COc1ccc(OCC(=O)Nc2ccc3nc(C)sc3c2)cc1,-15.1,1.6,-0.7,-5.0,.,42.1,.
